# This is one part of a sample in which the strongest signals are shown more often than they occur.
# B1: TAL6-4LysM (Trichoderma atroviride) (protein)
# chain: AADSIPSISPTGIITPTPTQSGMVSNCNKFYDVHSNDGCSAIASSQHVDLSSLYKWNPAIKTDCSGLQASVYVCIGILTTSMSTTSKLPTTTSKPSTTSKPPTGITTPTPTQSGMVKNCNKFYDVHSGDGCSAIASSQKVNLSSFYLWNPAVKTDCSGLQASVFVCIGTLTTSMSTTTSKLPTTTSKPSTTSKPPTGIITPTPTQNGMVKNCNKFYDVHSGDGCSAIASSQKVNLSSFYLWNPAVKTDCSGLQASVFVCVGTATTTTAAGITTPTPTQSGMVSGCNKFYDVHAGDGCSAIASSQKIALSSLYKWNPAVKTDCSGLQASVYICIGVGNAAAARVTGALEQKLISEEDLNSAVDHHHHHH
# Columns and labels:
# Assay in all cases: glycan array binding signal (z-score within array); higher = stronger binding
# Settings in all cases: glycan notation: IUPAC condensed, linker removed
# [1] = biological target: Fuc(a1-2)Gal(b1-3)GalNAc(b1-3)Gal
# Outline: (§1)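 The Consortium for Functional Glycomics database supplied 3228 glycan arrays, of which those lacking an available protein sequence were dropped. The binding signal, a within-array Z-score, was averaged across arrays of the same protein sequence and across linkers. Negative scores can be read as non-binding.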
# [2] = biological target: Fuc(a1-2)Gal(b1-3)GalNAc(b1-3)Gal(a1-4)Gal(b1-4)Glc
# Outline: as §1
# [3] = biological target: Fuc(a1-2)Gal(b1-3)GlcNAc6S
# Outline: as §1
# [4] = biological target: Fuc(a1-2)Gal(b1-4)GlcNAc(b1-3)Gal(b1-4)GlcNAc
# Outline: as §1
# [5] = biological target: Fuc(a1-2)Gal(b1-4)GlcNAc(b1-3)GalNAc
# Outline: as §1
# [6] = biological target: Fuc(a1-2)Gal(b1-4)[Fuc(a1-3)]GlcNAc(b1-3)Gal(b1-4)[Fuc(a1-3)]GlcNAc(b1-3)Gal(b1-4)[Fuc(a1-3)]GlcNAc
# Outline: as §1
# [7] = biological target: Fuc(a1-2)Gal6S(b1-4)Glc6S
# Outline: as §1
# [8] = biological target: Fuc(a1-2)[Gal(a1-3)]Gal(b1-3)GlcNAc
# Outline: as §1
# [9] = biological target: Fuc(a1-2)[Gal(a1-4)]Gal(b1-4)GlcNAc
# Outline: as §1
# [10] = biological target: Fuc(a1-2)[GalNAc(a1-3)]Gal(b1-4)GlcNAc(b1-3)Gal(b1-4)GlcNAc(b1-3)Gal(b1-4)GlcNAc
# Outline: as §1
# [11] = biological target: Fuc(a1-2)[GalNAc(a1-3)]Gal(b1-4)GlcNAc(b1-3)[Fuc(a1-2)[GalNAc(a1-3)]Gal(b1-4)GlcNAc(b1-6)]GalNAc
# Outline: as §1
# [12] = biological target: Fuc(a1-3)[Gal(b1-4)]Glc6S
# Outline: as §1
# [13] = biological target: Fuc(a1-3)[Gal(b1-4)]GlcNAc(b1-3)GalNAc
# Outline: as §1
# [14] = biological target: Fuc(a1-3)[Gal(b1-4)]GlcNAc(b1-6)GalNAc
# Outline: as §1
# [15] = biological target: Fuc(a1-3)[GalNAc(b1-4)]GlcNAc
# Outline: as §1
# Gal(a1-4)GlcNAc = biological target: Gal(a1-4)GlcNAc
# Outline: as §1
# Gal(b1-2)Gal = biological target: Gal(b1-2)Gal
# Outline: as §1
# Gal(b1-3)Gal(b1-4)GlcNAc = biological target: Gal(b1-3)Gal(b1-4)GlcNAc
# Outline: as §1
# [16] = biological target: Gal(b1-3)GalNAc(a1-3)[Fuc(a1-2)]Gal(b1-4)Glc
# Outline: as §1
# [17] = biological target: Gal(b1-3)GlcNAc(b1-3)GalNAc
# Outline: as §1
# Gal(b1-3)GlcNAc6S = biological target: Gal(b1-3)GlcNAc6S
# Outline: as §1
# [18] = biological target: Gal(b1-3)[GlcNAc(b1-6)]GalNAc
# Outline: as §1
# Gal(b1-4)Glc6S = biological target: Gal(b1-4)Glc6S
# Outline: as §1
# [19] = biological target: Gal(b1-4)GlcNAc(b1-2)Man(a1-3)[GlcNAc(b1-4)][Gal(b1-4)GlcNAc(b1-2)Man(a1-6)]Man(b1-4)GlcNAc(b1-4)GlcNAc
# Outline: as §1
# [20] = biological target: Gal(b1-4)GlcNAc(b1-2)[Gal(b1-4)GlcNAc(b1-4)]Man(a1-3)[Gal(b1-4)GlcNAc(b1-2)Man(a1-6)]Man(b1-4)GlcNAc(b1-4)GlcNAc
# Outline: as §1
# [21] = biological target: Gal(b1-4)GlcNAc(b1-3)Gal(b1-3)GlcNAc
# Outline: as §1
# [22] = biological target: Gal(b1-4)GlcNAc(b1-3)Gal(b1-4)GlcNAc(b1-2)Man(a1-3)[Gal(b1-4)GlcNAc(b1-3)Gal(b1-4)GlcNAc(b1-2)Man(a1-6)]Man(b1-4)GlcNAc(b1-4)[Fuc(a1-6)]GlcNAc
# Outline: as §1
# [23] = biological target: Gal(b1-4)GlcNAc(b1-3)Gal(b1-4)GlcNAc(b1-3)Gal(b1-4)GlcNAc(b1-3)Gal(b1-4)GlcNAc(b1-3)Gal(b1-4)GlcNAc(b1-2)Man(a1-3)[Gal(b1-4)GlcNAc(b1-3)Gal(b1-4)GlcNAc(b1-3)Gal(b1-4)GlcNAc(b1-3)Gal(b1-4)GlcNAc(b1-3)Gal(b1-4)GlcNAc(b1-2)Man(a1-6)]Man(b1-4)GlcNAc(b1-4)GlcNAc
# Outline: as §1
# [24] = biological target: Gal(b1-4)GlcNAc(b1-3)Gal(b1-4)GlcNAc(b1-6)[Gal(b1-3)]GalNAc
# Outline: as §1
# [25] = biological target: Gal(b1-4)GlcNAc(b1-3)[Gal(b1-4)GlcNAc(b1-6)]Gal(b1-4)GlcNAc
# Outline: as §1
binder,measurement,setting,value
B1,glycan array binding signal (z-score),[1],-0.335
same,glycan array binding signal (z-score),[2],-1.13
same,glycan array binding signal (z-score),[3],1.83
same,glycan array binding signal (z-score),[4],0.858
same,glycan array binding signal (z-score),[5],-0.49
same,glycan array binding signal (z-score),[6],0.899
same,glycan array binding signal (z-score),[7],-0.234
same,glycan array binding signal (z-score),[8],-0.6
same,glycan array binding signal (z-score),[9],2.32
same,glycan array binding signal (z-score),[10],-0.51
same,glycan array binding signal (z-score),[11],-0.157
same,glycan array binding signal (z-score),[12],0.195
same,glycan array binding signal (z-score),[13],-0.606
same,glycan array binding signal (z-score),[14],-0.062
same,glycan array binding signal (z-score),[15],3.19
same,glycan array binding signal (z-score),Gal(a1-4)GlcNAc,2.59
same,glycan array binding signal (z-score),Gal(b1-2)Gal,0.734
same,glycan array binding signal (z-score),Gal(b1-3)Gal(b1-4)GlcNAc,2.92
same,glycan array binding signal (z-score),[16],-0.473
same,glycan array binding signal (z-score),[17],0.663
same,glycan array binding signal (z-score),Gal(b1-3)GlcNAc6S,3.15
same,glycan array binding signal (z-score),[18],2.39
same,glycan array binding signal (z-score),Gal(b1-4)Glc6S,-0.334
same,glycan array binding signal (z-score),[19],-0.532
same,glycan array binding signal (z-score),[20],3.53
same,glycan array binding signal (z-score),[21],-0.823
same,glycan array binding signal (z-score),[22],-0.014
same,glycan array binding signal (z-score),[23],-0.74
same,glycan array binding signal (z-score),[24],1.17
same,glycan array binding signal (z-score),[25],0.074

# Source: the supplement of paper PMC8728848
